Results reported in PubChem BioAssay (NCI).
Compounds without any hit were thinned out: in the full panel of roughly 83,000, 20% have a hit.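 Plates (96-well) were seeded with cells, treated with compound at one concentration, and incubated for 48 hours before percent growth was determined.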 The source made the active and inactive calls. How the source made its calls: active means growth percent below 10; inactive means the rest.

System: HL-60(TB) leukemia
Assay: NCI-60 one-dose screen, 48 h (100 = growth as untreated, 0 = no growth, -100 = all killed)
Details: 10 µM unless noted

| SMILES | growth |
| --- | --- |
| COC(=O)c1cc(Cl)cc([N+](=O)[O-])c1O | 18.8% (inactive) |
| CN(C)c1cc(NN=C(c2ccc(O)cc2)c2ccc(O)cc2)c([N+](=O)[O-])cc1[N+](=O)[O-] | 127% (inactive) |
| N=c1nc(N2CCCCC2)cc(N)n1O | 92.4% (inactive) |
| O=C(Cn1cc(CN2C(=O)c3ccccc3S2(=O)=O)nn1)Nc1cccc(Cl)c1 | 103% (inactive) |
| COc1ccc(C(c2cc(OC)c(OC)c(OC)c2)N2CCCCC2)cc1 (stereo not given) | 4.36% (active) |
| Nc1ccc(Cl)cn1 | 100% (inactive) |
| O=Cc1ccc(O)c2ncccc12 | -69.3% (active) |
| COc1ccc(CNc2nc3ccccc3c3c(=O)c4ccccc4sc23)cc1OC | 98.9% (inactive) |
| CC(C)(C)c1cc(O)c(O)c(C(C)(C)C)c1 | 4.04% (active) |
| C/C1=C\CCC2(C)OC2CC2CCC(C)(O)C(CC1)C2(C)C (stereo not given) | 142% (inactive) |
| Nc1c(Br)cc2c(c1Br)Cc1cc(Cl)ccc1-2 | 100% (inactive) |
| COc1cc(-c2nc(N=Nc3c(O)[nH]c4ccc(Br)cc34)[nH]c(=O)c2C#N)cc(OC)c1OC | 101% (inactive) |
| CC(=N\N=C(N)N)/C(=N/N=C(N)N)c1ccccc1 | 98.7% (inactive) |
| C/C(=N\OC(=O)Nc1cccc(Cl)c1)c1ccccc1 | 110% (inactive) |
| Cc1ccc(C=C2C(=O)NC(=O)NC2=O)cc1 | 101% (inactive) |
| COc1ccc(CCCc2c3[n+](cc4c(OC)c(OC)ccc24)CCc2cc4c(cc2-3)OCO4)cc1 | 36.6% (inactive) |
| CCN(C)c1ccccc1 | 100% (inactive) |
| CCCCNC(=O)c1cc([N+](=O)[O-])cc(C2CCCCC2)c1O | 19.8% (inactive) |
| COC(=O)c1ccc2c(c1)c1c(C)c3ccncc3c(C)c1n2C | 32.5% (inactive) |
| CCC(C)N(CCNc1cc(OC)cc2cccnc12)CCC(C)C (stereo not given) | 81% (inactive) |

| SMILES | growth |
| --- | --- |
| CN(C)CCN(C)CC(C)(C)C(=O)/C=C/c1ccc(Cl)c(Cl)c1 | -41.9% [100 µM] (active) |
| COc1cc(-c2nn(-c3cccc(NC(=O)NCCNC(=O)c4cccc(C(F)(F)F)c4)c3)cc2-c2ccncc2)ccc1Cl | 16.8% (inactive) |
| Nc1c(C(=O)Nc2cccc3c2OCCO3)sc2nc3c(cc12)C(=O)CCC3 | 12.4% (inactive) |
| CC(=O)NNC(=S)/N=C\C(C(=O)c1ccccc1)=C(/O)c1ccccc1 | 103% (inactive) |
| O=c1c2ccccc2oc2ccc(OCCCCCCN3CCCCCC3)cc12 | -47.9% (active) |
| ClC(Cl)(Cl)c1nc2nccnc2[nH]1 | 103% (inactive) |
| O=c1cc(-c2ccccc2)[nH]c2ccccc12 | 45% (inactive) |
| Cc1cc(C(=O)NOCCO)c(Nc2ccc(I)cc2F)n(C)c1=O | 20.8% (inactive) |
| COc1cnc2c(c1)C(=O)c1c-2n(CCCNC2=NCCS2)c(=O)c2cc(Cl)ccc12 | -63.8% (active) |
| CCCCn1c(NC(C)=O)c(S(=O)(=O)c2ccccc2)c2nc3ccccc3nc21 | 88.5% (inactive) |
| COc1ccc(NC(=S)N/N=C/c2ccccc2SSCCC(=O)OC[C@H]2O[C@H](O)[C@H](O)[C@@H](O)[C@@H]2O)cc1 | 75.1% (inactive) |
| Oc1ccccc1C=Nc1ccc(N2CCN(c3ccccc3)CC2)cc1 | 54.6% (inactive) |
| O=S(=O)(NCCCNc1nccc(-c2c(-c3cccc(F)c3)nc3sccn23)n1)c1cccc2ccccc12 | 53.9% (inactive) |
| COc1ccc(Nc2nc(N)nc3c2CCc2occc2-3)cc1 | 88.8% (inactive) |
| CC[N+](C)(CC)CCO | 96.9% (inactive) |
| Cc1cnc(SCc2ccc(Cl)cc2Cl)nc1Nc1ccc(Cl)c(Cl)c1 | 81% (inactive) |
| O=C(NC(Cc1nnc2n(Cc3ccccc3)c(=O)c3c4c(sc3n12)CCCC4)c1ccccc1)c1ccccc1 (stereo not given) | -70.3% (active) |
| CC1=NN(c2nc(-c3ccc(Cl)cc3)c(C#N)c(N3CCOCC3)n2)C(=O)C1 | 81.8% (inactive) |
| CC(=O)c1ccc(Nc2nc(Cl)nc(Oc3c(Cl)cccc3Cl)n2)cc1 | 97.8% (inactive) |
| Cn1c2c(c3ccc(-c4ccn[nH]4)cc3c1=O)C(=O)c1ccccc1-2 | -17.7% (active) |
